Source: PubChem BioAssay AID2642 (Johns Hopkins Ion Channel Center, 2010)
The campaign covered roughly 310,000 compounds. About 3,900 (1.3%) were called active.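 How the source made its calls: active means compounds whose thallium flux B-score, printed positive for inhibition, exceeds three library SD while starting fluorescence stays within three; inactive means the rest.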 Many of the other results were omitted from the sample, so actives are more common in it than they were.

target: Potassium voltage-gated channel subfamily KQT member 1 (Homo sapiens) (UniProt P51787); test: KCNQ1 potassium current blockers – cell-based, thallium flux, high-throughput, primary screen (AID 2642); conditions: CHO-K1 KCNQ1, FluxOR thallium flux fluorescence, at 10 µM; hits give high values;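 further: channel opened by potassium depolarization with thallium stimulus after 20 min compound exposure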
Sequence (P51787 whole entry, looked up): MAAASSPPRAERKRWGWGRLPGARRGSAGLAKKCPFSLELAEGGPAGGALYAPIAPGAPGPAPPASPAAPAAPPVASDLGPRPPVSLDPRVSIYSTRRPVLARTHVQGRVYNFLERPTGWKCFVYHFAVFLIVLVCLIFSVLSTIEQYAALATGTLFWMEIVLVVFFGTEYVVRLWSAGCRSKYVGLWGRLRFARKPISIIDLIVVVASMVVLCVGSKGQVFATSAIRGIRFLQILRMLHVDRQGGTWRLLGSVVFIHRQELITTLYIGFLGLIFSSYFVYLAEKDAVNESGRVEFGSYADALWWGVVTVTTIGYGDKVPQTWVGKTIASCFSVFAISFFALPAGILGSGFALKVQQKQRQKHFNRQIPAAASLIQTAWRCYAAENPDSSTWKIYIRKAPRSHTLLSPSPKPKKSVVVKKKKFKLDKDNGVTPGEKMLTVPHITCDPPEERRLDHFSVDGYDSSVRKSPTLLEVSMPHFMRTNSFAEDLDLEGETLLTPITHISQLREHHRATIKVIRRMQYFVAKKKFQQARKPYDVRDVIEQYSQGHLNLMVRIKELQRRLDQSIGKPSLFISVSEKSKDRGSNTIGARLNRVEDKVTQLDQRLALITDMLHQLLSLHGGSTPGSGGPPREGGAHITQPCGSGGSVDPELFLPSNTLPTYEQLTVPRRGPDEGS

B-score, active:
O=C(NC(=S)Nc1ccccc1C(=O)O)c1ccc(-c2ccc(Br)cc2)o1 7, O=C(NCCN1CCOCC1)c1ccc(/C=C2\Sc3ccccc3N(Cc3ccc(F)cc3)C2=O)cc1 10, S=C(NCCCc1ccccc1)Nc1ccc(Br)cc1 7, CCSc1nsc(NC(=O)Nc2cccc(C(C)=O)c2)n1 10, CCS(=O)(=O)C1=NSC2=NC(=O)/C(=C\c3cc(C)n(-c4cccc(OC)c4)c3C)C(=N)N21 8, CCCN1Cc2cccc(C(=O)NCc3ccccc3)c2C1=O 8, C[n+]1ccc(/C=C/c2c[nH]c3ccccc23)cc1 13, N#CC1=C(SCc2ccc(C#N)cc2)N=C(N)C(c2nc(-c3ccccc3)cs2)C12CCCCC2 (centres undefined) 6, O=[N+]([O-])c1cc(Br)c(O)c(/C=N/Nc2nc3ccccc3s2)c1 12, Cc1cccc(NC(=O)c2sc(-c3ccccc3)nc2-c2ccc([N+](=O)[O-])cc2)c1 6, Cc1ccc(-c2nn(-c3ccccc3)cc2/C=N/NC(=O)c2ccc3c(c2)OCO3)cc1 6, Cc1cccc(NC(=S)Nc2ccc(Br)cc2)c1 6, COc1ccc(C(CNC(=O)c2cccc(NS(=O)(=O)c3ccc(C)c(F)c3)c2)N2CCCC2)cc1 (centres undefined) 8, CCC[C@@H]1C[C@@]1(CCC)[C@@H](NC(=O)c1ccccc1)c1ccc(C(=O)OC)cc1 12, c1ccc2c(c1)C(=NC1CCCCC1)NC2=NC1CCCCC1 6, O=C(c1ccncc1)N1CCN(S(=O)(=O)c2cc(C(F)(F)F)cc(C(F)(F)F)c2)CC1 6, CCn1c(SCCC(C)C)nnc1-c1c[nH]c2ccccc12 6, O=C(Nc1nc2ccc([N+](=O)[O-])cc2s1)c1ccc(S(=O)(=O)N2CCCc3ccccc32)cc1 9, Cc1cc(C)c(NC(=O)c2oc3ccccc3c2COc2ccccc2)c(C)c1 10

B-score, inactive:
CS(=O)(=O)N1CCc2nc(-c3ccccc3)sc2C1, CCOC(=O)C1CCN(Cc2nnc(-c3cccc(Br)c3)o2)CC1, CCCCSCCCNC(=O)C1CCC(CNS(=O)(=O)c2ccc(NC(C)=O)cc2)CC1 (centres undefined), FC(F)(F)c1cc(-c2cccs2)nc(NCc2ccco2)n1, CCOC(=O)C1CCCN(C(=O)CN(c2ccc(OC)cc2)S(=O)(=O)c2c(C)noc2C)C1 (centres undefined), Cc1cn(C)c(=O)n(C)c1=O, COc1ccc(CC(=O)N/N=C/c2cc([N+](=O)[O-])cc(Br)c2O)cc1, COC(=O)[C@H](Cc1ccccc1)NC(=O)Nc1ccc(OC)cc1, O=C(NCCc1ccc(Cl)cc1)c1cccc(N2CCCC2=O)c1, Cc1cc(Br)ccc1NC(=O)c1sc2ncn(CC(=O)N3CCN(c4ccccn4)CC3)c(=O)c2c1C, COc1ccc(S(=O)(=O)N(CC(=O)N/N=C/c2ccc(C(=O)O)cc2)Cc2ccccc2)cc1OC, O=c1cc(O)nc(SCc2ccccc2Cl)[nH]1, Cc1cc(O)ccc1NC1=CC(=O)CC(C)(C)C1, CC(/C=C/c1ccco1)=N/NC(=O)C1COc2ccccc2O1 (centres undefined), CC(=O)c1cc2c(cc1NC(=O)Cn1nc(-c3ccc(F)cc3)ccc1=O)OCO2, O=C(c1c(F)cccc1F)N1CCN(c2ncc(Br)cn2)CC1, COC(=O)c1cc(NC(=O)c2cccnc2)ccc1N1CCOCC1, CN(C(=O)c1ccccc1)c1nccnc1C#N, Cc1sc(NC(=O)c2ccc3ncsc3c2)c(C(N)=O)c1C, CCCCN(C)CCCNC(=O)c1cc(-c2cccs2)nc2ccccc12, C=C(C)CNC(=O)c1ccc(OC2CCN(C(=O)COC)CC2)cc1, CCc1nnc(NC(=O)CSc2nnc(COc3ccc(C#N)cc3)n2-c2ccccc2)s1, COC(=O)c1ccc(NC(=O)c2ccccc2NS(=O)(=O)c2ccccc2)cc1, O=C(Nc1sc2c(c1C(=O)O)CCC2)c1ccccc1F, O=C1c2ccccc2C(=O)c2c1cccc2N1CCN(C/C=C/c2ccccc2)CC1, Cc1cc(C)cc(NS(=O)(=O)Cc2ccccc2)c1, Cc1cc(=O)oc2c3c(cc(OCC(=O)NCCC(=O)N[C@@H](C)C(=O)O)c12)OC(C)(C)CC3, COc1cccc(N(CC(=O)NC2CCCC2)C(=O)Cn2nnc(-c3ccc(C)o3)n2)c1, Cc1cccc(N2CCC(NCc3c(C(=O)N4CCCCC4)nc4c(C)cccn34)CC2)c1, CCOC(=O)c1cn(CC)c2cc(F)c(F)cc2c1=O, CCOc1ccc(CCNC(=O)COC(=O)CCS(=O)(=O)c2ccc(C)cc2)cc1OCC, COc1ccc(/C=C/C(=O)Nc2ccc(C34CC5CC(CC(O)(C5)C3)C4)cc2)cc1OC, O=C(NC1CCC(O)CC1)c1ccccc1OCc1ccc(F)cc1 (centres undefined), COc1ccc(/C=C(\NC(=O)c2ccc(OCC(C)C)cc2)C(=O)OCc2ccco2)cc1, CSc1nsc(NC(=O)Nc2ccccc2)n1, Cc1ccc(C(=O)NCCN2CCOCC2)cc1C, Cc1ccc(-c2noc(CN3CCN(Cc4ccccc4)CC3)n2)cc1, O=C(NNC(=O)c1cc(-c2ccccc2Cl)nc2ccccc12)c1csc(N2CCOCC2)n1, Cc1nn2c(c1-c1ccccc1)N=C(c1ccco1)CC2c1ccccc1 (centres undefined), CCCN(CC1COc2ccccc2O1)C(=S)Nc1ccc(C)cc1 (centres undefined), N#Cc1cccc(CN2CCC(=O)N(CCO)CC2)c1, Cc1cccc(NC(=S)Nc2ccc3cn[nH]c3c2)c1, Cc1nc(-c2ccc(Cl)cc2)sc1C1(C)CC(c2ccc(Br)cc2)=NO1 (centres undefined), Cc1ccccc1Cn1c2ccccc2c2cnn(CC(=O)NCc3ccco3)c(=O)c21, COc1cc(C(C(=O)NC2CCCC2)N(Cc2ccccc2)C(=O)c2snc(C(N)=O)c2N)ccc1O (centres undefined), OC(COc1cccc2ccccc12)CN1CCN(c2ccccn2)CC1 (centres undefined), CCN(c1ccc(NC(=O)COC(=O)CCc2nc3ccccc3n2-c2ccccc2)cc1)C(C)C, C/C(=N\NC(=S)NC1CCCCC1)c1ccc(C)o1, O=C(O)c1ccc2c(=O)n3c(nc2c1)/C(=C/c1ccc(Cl)c([N+](=O)[O-])c1)CC3, COc1cc(C(=O)N/C(=C\c2cn(C)c3ccccc23)C(=O)N2CCOCC2)cc(OC)c1OC, CCOc1ccc(N/C(N)=N/c2nc(C)c(C)c(=O)[nH]2)cc1, O=C1C2C3C=CC(C4CC34)C2C(=O)N1c1nccs1 (centres undefined), C=CCn1c(SCC(N)=O)nnc1-c1cc2c(s1)CCC(CC)C2 (centres undefined), COc1ccc(N2CCN(C(=O)c3cn(C)c4ccc(S(=O)(=O)N5CCOCC5)cc4c3=O)CC2)cc1, Cc1cccc(NC(=O)C2CCCN(C(=O)Nc3ccc(F)cc3)C2)c1C (centres undefined), COc1cccc(NC(=O)CCNS(=O)(=O)c2ccc3c(c2)oc(=O)n3C)c1, CCCc1nc(NCc2ccc3c(c2)OCO3)c2nnn(Cc3ccccc3Cl)c2n1, COCCn1c(SCC(=O)Nc2cc(OC)ccc2OC)nc2c(c1=O)SC(C)C2 (centres undefined), CC(c1nnc(SCC(=O)Nc2sccc2C#N)n1-c1ccc(Cl)cc1)N(C)C (centres undefined), COc1ccc(Cl)cc1NC(=O)NC(C)C(C)(C)C (centres undefined), Cc1ccccc1NC(=O)Nc1ccccc1N1CCCCC1, COc1ccc(-c2nc(N)ncc2-c2ccc(Cl)cc2)c(O)c1, O=C(O)c1cnn2c(C(F)(F)F)cc(-c3ccccc3)nc12, COc1ccccc1NC(=O)c1ccc(N2CC3CC(C2)c2cccc(=O)n2C3)c(NC(=O)c2cccnc2)c1 (centres undefined), Cc1cccc(C(=O)NNC(=O)CSc2nnc(C(C)C)n2C)c1, COc1ccc(CCNC(=O)c2ccccc2OCc2ccccc2)cc1, Cc1ccc(C)c(N2CCN(C(=O)CCCn3c(=O)c4cccn4c4cccnc43)CC2)c1, CC(=O)Oc1c(C(=O)c2nnc(C)o2)c(=O)n(Cc2ccccc2)c2ccccc12, Cc1noc(/C=C/c2ccco2)c1S(=O)(=O)N1CCC(C(=O)N2CCc3ccccc32)CC1, Fc1cccc(Cl)c1CSc1ccc(-c2ccco2)nn1, COc1ccccc1CNC(=O)COn1nnc2ccc(S(=O)(=O)N3CCOCC3)cc21, Cc1ccc(S(=O)(=O)N2CCN(CC(=O)N/N=C/c3ccc(Br)s3)CC2)cc1, Cc1c(Br)c([N+](=O)[O-])nn1C(C)C(=O)Nc1nccs1 (centres undefined), O=C1CCN(Cc2ccccc2)CCN1[C@H](CSc1ccccc1)c1ccccc1, CCCC(NS(=O)(=O)c1ccc(OC)cc1)C(=O)O (centres undefined), Clc1ccc(CSc2nnc3c(n2)[nH]c2ccccc23)cc1, Cc1ccc(S(=O)(=O)c2c(COC(=O)c3cccc(Cl)c3)c(-c3ccccc3)nn2C)cc1, NC(=O)C1CCN(C(=O)c2cn(-c3ccccc3)nc2-c2cccnc2)CC1, Cc1cc(C)nc(S/C=C/C(=O)c2ccccc2)n1, Clc1ccc(C2[C@H]3CN(CC4CCCCC4)[C@H](c4ccccc4)C34CC2(c2cccnc2)C4)cn1 (some centres undefined), Cc1cc(C)c(NC(=O)C[N+](C)(C)CC(O)COc2cccc3ccccc23)c(C)c1 (centres undefined), CC(=O)Nc1c2c(nn1-c1cccc(C)c1)CSC2, CNC(=O)c1ccsc1NC(=O)c1ccc(S(=O)(=O)N2CCOCC2)cc1, CCOC(=O)c1ccc2c(c1)nc(C)n2CC, O=C(CN1C(=O)NC2(CCCCCC2)C1=O)NC1CC1
